Source: PubChem BioAssay (NCATS)
Values joined by “and” are separate entries in the source; they are usually repeats but may differ in a detail not shown here. Identical values can stand only once. Records with an inconclusive call do not appear. Active and inactive are the calls of the source. Unless noted, calls come from the whole dose curve; as a rule, active = well fitted curve in the direction sought with a large enough effect; inconclusive = small, poorly fitted or top-dose-only effect, or another doubt; inactive = no such curve, though single readings can be large; an effect the other way counts as inactive or inconclusive.

Experiments:
[1] = qHTS to identify inhibitors of the type 1 interferon - major histocompatibility complex class I in skeletal muscle: primary screen against the NCATS Mechanism Interrogation Plate v5.0 (MIPE) Libary (AID 1347411); note: nearly all actives have a fitted effect of over 65% in size; note: potency is the fitted concentration of half-maximal effect;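 for activity change, negative = inhibition: plate controls were vehicle for no effect and reference inhibitor for full effect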
Procedure, shortened: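 Cells were genome-edited human myoblasts carrying a HiBit tag on endogenous HLA-B. They were treated with IFN-beta (4.0 ng/ml) and titrated compounds (top 46 uM) for 24 hrs before lytic HiBiT detection.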

[2] = biological target: Protein phosphatase 1D (Homo sapiens) (UniProt O15297); assay: RapidFire Mass Spectrometry qHTS Assay for Modulators of WT P53-Induced Phosphatase 1 (WIP1) (AID 1347424);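 note: amount of dephosphorylated VEPPL-S-QETFS peptide product formed by WIP1; series mostly up to about 63 µM; plate controls were DMSO wells for no effect and GSK830371 inhibitor control at 10 µM for full effect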
Procedure, shortened: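 10 nM WIP1 preincubated with compounds 1 hr at room temperature in pH 7.5 Tris buffer with 30 mM MgCl2, 1 mM TCEP; 2 uM VEPPL-pS-QETFS phosphopeptide for 5 min, formic acid quench; dephosphorylated product quantified by RapidFire MS against labelled standard.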

[3] = biological target: Protein phosphatase 1D (Homo sapiens) (UniProt O15297); assay: Rhodamine-PBP qHTS Assay for Modulators of WT P53-Induced Phosphatase 1 (WIP1) (AID 1347425); note: % of control where 0% means no effect
Procedure, shortened: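 WIP1 (5 nM final) was preincubated with compound for 1 hour at room temperature. It then dephosphorylated 10 uM VEPPL-pS-QETFS peptide in Tris-HCl pH 7.5 with 30 mM MgCl2. Released Pi was detected by 10 uM Rh-PBP fluorescence (ex 525/em 598 nm) read at 1-min intervals for 11 min, as delta f1 - f0.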

[4] = Primary qHTS for inhibitors of La Crosse Virus (LACV) - induced cell death in SH-SY5Y cells (AID 1508616); note: potency is the fitted concentration of half-maximal effect;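 for activity change: top concentration of the series differs between compounds; 0% = infected DMSO wells and 100% = uninfected DMSO wells; higher means more rescue of cells from virus-induced death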
Procedure, shortened: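 Readout was luminescence from ATPLite 1step added after a 6-day LACV infection (0.01 MOI) of SH-SY5Y cells that had received pin-transferred compound 24 hr after seeding.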

[5] = Primary qHTS for small molecule stabilizers of the endoplasmic reticulum resident proteome: Secreted ER Calcium Modulated Protein (SERCaMP) assay (AID 1508630); note: % is set by controls: 0 for no effect and ±100 for the full control effect
Procedure, shortened: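 GLuc-SERCaMP-expressing SH-SY5Y cells, pretreated 16 h with compound, are challenged with thapsigargin to empty ER calcium stores; after 4 h, coelenterazine is added directly to the medium and luminescence is imaged.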

[6] = biological target: Cytochrome P450 2D6 (Homo sapiens) (UniProt P10635); assay: Cytochrome P450 family 2 subfamily D member 6 (CYP2D6) small molecule antagonists: luciferase biochemical (cell-free) qHTS assay (AID 1645840; active = well fitted curve in the direction sought with a large enough effect in the repeat runs; an effect the other way counts as inactive or inconclusive; note: nearly all actives have a fitted effect of over 55% in size; note: potency is the fitted concentration of half-maximal effect; for activity change, negative = inhibition: series mostly up to about 57 µM; % is set by controls: 0 for no effect and ±100 for the full control effect)
Procedure, shortened: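 P450-Glo luminescent screen: recombinant CYP2D6 enzyme–proluciferin substrate mix preincubated with compound 10 min at room temperature, then NADPH regeneration added for 1 h at room temperature. Detection reagent added for 20 min; luciferin light read as relative luminescence units.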

[7] = biological target: Cytochrome P450 2C9 (Homo sapiens) (UniProt P11712); assay: Cytochrome P450 family 2 subfamily C member 9 (CYP2C9) small molecule antagonists: luciferase biochemical (cell-free) qHTS assay (AID 1645842; active = well fitted curve in the direction sought with a large enough effect in the repeat runs; an effect the other way counts as inactive or inconclusive; note: nearly all actives have a fitted effect of over 55% in size; note: potency is the fitted concentration of half-maximal effect)
Procedure, shortened: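 Luminescence, after 20 min with luciferin detection reagent, reflected CYP2C9 turnover during a 1 h NADPH-driven reaction at 37C. Enzyme-substrate mix contained 0.4% bovine serum albumin and was preincubated with compound 10 min at room temperature.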

[8] = Primary qHTS for inhibitors of nuclear receptor binding SET domain protein 2 (NSD2) in an isogenic RCH-ACV NSD2 p.E1099K mutant (9B) (AID 1645876); note: nearly all actives have a fitted effect of over 70% in size; note: potency is the fitted concentration of half-maximal effect
[9] = biological target: Calcium and integrin-binding protein 1 (Homo sapiens) (UniProt Q99828); assay: Primary qHTS for Identification of Calcium Integrin Binding Protein 1 (CIB1) Competitor (AID 1508620);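 note: GST tagged CIB1 binding a fluorescein labelled alphaIIb integrin peptide tracer; top concentration of the series differs between compounds; % is set by controls: 0 for no effect and ±100 for the full control effect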
Procedure, shortened: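 Fluorescence polarization competition: GST-tagged CIB1 (1 uM final) preincubated with compound 15 min at room temperature, then FITC-labelled alphaIIb peptide (100 nM final) added. After 15 min at room temperature, polarization read at Ex 480/Em 540.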

[10] = biological target: Single-stranded DNA cytosine deaminase (Homo sapiens) (UniProt Q9GZX7); assay: Validation qHTS assay for inhibitors of Activation Induced Cytidine Deaminase (AID): AID signal (AID 1347429); note: % is set by controls: 0 for no effect and ±100 for the full control effect
Procedure, shortened: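 In this coupled qHTS, AID deaminates a FRET-labelled ssDNA substrate in the presence of UDG over 4 hr at room temperature. Compounds span up to 114 uM final.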

[11] = Primary qHTS for inhibitors of nuclear receptor binding SET domain protein 2 (NSD2) in an RCH-ACV wild type WT cells (2C) (AID 1645877); note: nearly all actives have a fitted effect of over 70% in size; note: potency is the fitted concentration of half-maximal effect
[12] = Counterscreen qHTS for small molecule stabilizers of the endoplasmic reticulum resident proteome: GLuc-NoTag assay (AID 1508627); note: potency is the fitted concentration of half-maximal effect;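 for activity change, negative = inhibition: SH-SY5Y cells given compound then 100 nM thapsigargin to empty ER calcium; series mostly up to about 76 µM; 0% = thapsigargin alone and -100% = DMSO vehicle control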
Procedure, shortened: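 SH-SY5Y cells stably expressing constitutively secreted GLuc without SERCaMP tag, exposed to compound for 19 hr, then to 100 nM thapsigargin for 4 hr at 37C. Medium luciferase was read by coelenterazine luminescence without lysis.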

[13] = Cell Viability qHTS for small molecule stabilizers of the endoplasmic reticulum resident proteome (AID 1508629); details: cell viability counter-screen, 100 nM thapsigargin for final 4 h;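 note: compound exposure about 46 h in total before the viability read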; note: potency is the fitted concentration of half-maximal effect
[14] = A High-Content qHTS Against Drug Library for the Identification of Small Molecules that Inhibit DYT1 Early Onset Primary Dystonia-Associated Cell Pathology (AID 1645839; calls by dose curve; note: series mostly up to about 46 µM)
Procedure, shortened: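 Flp-In T-REx 293 cells with tetracycline-inducible EGFP-delE hTOR1A (WT EGFP-hTOR1A as reference), 800 cells/well; compound added with tetracycline, 48 h at 37 C. Fixed, permeabilized cells imaged; %pathology (punctate TorsinA) primary, cell count counterscreen.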

Sequence of Calcium and integrin-binding protein 1 (Homo sapiens) (Q99828 whole entry, looked up): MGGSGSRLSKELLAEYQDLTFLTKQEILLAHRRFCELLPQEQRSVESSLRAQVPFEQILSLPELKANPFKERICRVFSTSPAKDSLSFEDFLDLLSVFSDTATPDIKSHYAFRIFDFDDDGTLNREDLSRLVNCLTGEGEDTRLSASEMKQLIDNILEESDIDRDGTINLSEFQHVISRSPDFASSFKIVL
Sequence of Cytochrome P450 2D6 (Homo sapiens) (P10635 whole entry, looked up): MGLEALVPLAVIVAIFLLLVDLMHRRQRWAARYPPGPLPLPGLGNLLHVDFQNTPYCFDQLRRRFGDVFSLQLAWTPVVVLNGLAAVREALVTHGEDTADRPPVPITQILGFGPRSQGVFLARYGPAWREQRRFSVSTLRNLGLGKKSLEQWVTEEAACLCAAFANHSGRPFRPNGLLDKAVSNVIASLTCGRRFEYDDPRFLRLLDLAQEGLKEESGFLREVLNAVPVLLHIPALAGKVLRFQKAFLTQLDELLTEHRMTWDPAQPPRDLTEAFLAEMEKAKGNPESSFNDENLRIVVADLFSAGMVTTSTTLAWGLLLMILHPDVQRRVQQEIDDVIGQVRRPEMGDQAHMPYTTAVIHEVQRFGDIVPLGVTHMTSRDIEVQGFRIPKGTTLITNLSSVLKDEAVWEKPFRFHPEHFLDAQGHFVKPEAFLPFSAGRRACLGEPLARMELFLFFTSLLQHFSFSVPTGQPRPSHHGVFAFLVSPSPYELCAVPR
Sequence of Cytochrome P450 2C9 (Homo sapiens) (P11712 whole entry, looked up): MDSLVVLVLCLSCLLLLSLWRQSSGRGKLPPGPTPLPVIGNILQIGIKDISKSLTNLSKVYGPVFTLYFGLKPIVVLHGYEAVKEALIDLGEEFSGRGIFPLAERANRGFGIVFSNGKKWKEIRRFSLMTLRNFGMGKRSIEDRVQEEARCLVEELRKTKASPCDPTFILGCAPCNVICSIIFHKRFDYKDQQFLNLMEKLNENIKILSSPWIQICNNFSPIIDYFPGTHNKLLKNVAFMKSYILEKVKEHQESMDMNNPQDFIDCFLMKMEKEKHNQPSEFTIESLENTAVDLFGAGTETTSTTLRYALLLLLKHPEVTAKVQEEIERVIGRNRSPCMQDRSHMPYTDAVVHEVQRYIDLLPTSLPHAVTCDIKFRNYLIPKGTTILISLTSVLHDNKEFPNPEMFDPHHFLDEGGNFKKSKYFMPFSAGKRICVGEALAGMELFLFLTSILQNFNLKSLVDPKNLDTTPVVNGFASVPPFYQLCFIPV
Sequence of Protein phosphatase 1D (Homo sapiens) (O15297 whole entry, looked up): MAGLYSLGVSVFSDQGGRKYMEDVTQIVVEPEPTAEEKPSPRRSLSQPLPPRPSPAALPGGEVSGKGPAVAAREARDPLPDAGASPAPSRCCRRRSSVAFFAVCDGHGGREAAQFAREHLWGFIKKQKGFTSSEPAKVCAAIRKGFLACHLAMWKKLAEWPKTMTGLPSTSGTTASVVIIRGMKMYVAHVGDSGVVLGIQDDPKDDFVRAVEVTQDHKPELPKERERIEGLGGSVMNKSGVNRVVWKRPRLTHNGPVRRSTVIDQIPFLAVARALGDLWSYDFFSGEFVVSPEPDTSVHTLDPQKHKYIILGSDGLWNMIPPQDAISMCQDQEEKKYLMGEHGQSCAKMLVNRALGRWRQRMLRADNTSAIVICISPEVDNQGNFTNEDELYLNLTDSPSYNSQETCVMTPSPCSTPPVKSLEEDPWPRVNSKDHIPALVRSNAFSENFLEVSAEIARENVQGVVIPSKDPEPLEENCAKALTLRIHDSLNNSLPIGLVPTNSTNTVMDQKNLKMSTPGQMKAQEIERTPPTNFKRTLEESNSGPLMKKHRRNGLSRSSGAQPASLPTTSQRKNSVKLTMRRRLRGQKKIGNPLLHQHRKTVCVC
Sequence of Single-stranded DNA cytosine deaminase (Homo sapiens) (Q9GZX7 whole entry, looked up): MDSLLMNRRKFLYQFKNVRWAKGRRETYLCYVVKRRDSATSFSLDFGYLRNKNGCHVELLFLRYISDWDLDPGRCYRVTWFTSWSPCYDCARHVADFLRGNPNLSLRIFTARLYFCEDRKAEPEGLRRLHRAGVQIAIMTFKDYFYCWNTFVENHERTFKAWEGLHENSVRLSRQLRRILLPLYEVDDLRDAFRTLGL

O=C(NC(Cc1cc(=O)[nH]c2ccccc12)C(=O)O)c1ccc(Cl)cc1 (centres undefined)
inactive: Potency [1] | Potency [2] | outcome [3] | Potency [4] | Potency [5] | Potency [6] | Potency [7] | Potency [8]

O=P(O)(O)C(O)(Cn1ccnc1)P(=O)(O)O
inactive: activity change, negative = inhibition [1] 2.74% [at 5.1 µM] | Potency [9] | Potency [5] | activity change, negative = viability loss [8] 6% [at 4.96 µM]

Nc1ccn([C@@H]2O[C@H](CO)[C@@H](O)C2O)c(=O)n1 (some centres undefined)
active: Potency [4] 0.316 µM | Potency [8] 0.0166 µM | Potency [11] 16.6 nM
inactive: Potency [1] | outcome [10] | Potency [9] | Potency [5] | Potency [6]

CCCCN(CCCC)CCC(O)c1cc2c(Cl)cc(Cl)cc2c2cc(C(F)(F)F)ccc12 (centres undefined)
inactive: Potency [1] | Potency [2] | outcome [3] | Potency [5] | Potency [7]
active: Potency [6] 550 nM | Potency [8] 13.3 µM

COC(=O)C1=C(C)NC(C)=C(C(=O)OCCCN2CCC(c3ccccc3)(c3ccccc3)CC2)C1c1cccc([N+](=O)[O-])c1 (centres undefined)
active: Potency [12] 39.8 µM | Potency [13] 28.2 µM | Potency [8] 7.42 µM and 7.5 µM | Potency [11] 6.61 µM and 5.96 µM
inactive: Potency [2] | outcome [3] | Potency [4] | Potency [9] | Potency [5]

Cc1ccc(C)c(OCCCC(C)(C)C(=O)O)c1
inactive: Potency [1] | Potency [2] | outcome [3] | Potency [4] | Potency [5] | Potency [14] | Potency [6] | Potency [8] | Potency [11]

Nc1ccc(S(N)(=O)=O)cc1
inactive: Potency [1] | Potency [2] | outcome [3] | Potency [4] | Potency [5] | Potency [14] | Potency [8]

Cc1c(C(=O)NN2CCCCC2)nn(-c2ccc(Cl)cc2Cl)c1-c1ccc(Cl)cc1
inactive: Potency [2] | outcome [3] | Potency [4] | Potency [9] | Potency [5]

COc1c2occc2cc2ccc(=O)oc12
active: Potency [7] 3.89 µM
inactive: Potency [1] | Potency [2] | outcome [3] | Potency [4]

Cc1cccc(C)c1OCC(=O)N[C@@H](Cc1ccccc1)[C@@H](O)C[C@H](Cc1ccccc1)NC(=O)[C@H](C(C)C)N1CCCNC1=O
inactive: Potency [2] | outcome [3] | Potency [4] | Potency [9] | max response [13] -5.9%
active: Potency [12] 39.8 µM | Potency [6] 13800 nM | Potency [7] 17.4 µM

CN(C)c1ccc2nc3ccc(=[N+](C)C)cc-3sc2c1
active: Potency [1] 18.6 µM | Potency [8] 1.32 µM and 2.37 µM
inactive: Potency [4] | Potency [5]

CC1(C)CCC(C)(C)c2cc(NC(=O)c3ccc(C(=O)O)cc3)ccc21
inactive: Potency [1] | Potency [4] | Potency [9] | Potency [12] | Potency [5] | Potency [6] | Potency [7]

CC(=O)O[C@H]1C(=O)[C@@]2(C)C([C@H](OC(=O)c3ccccc3)[C@]3(O)C[C@H](OC(=O)[C@H](O)[C@@H](NC(=O)c4ccccc4)c4ccccc4)C(C)=C1C3(C)C)[C@]1(OC(C)=O)CO[C@@H]1C[C@@H]2O (some centres undefined)
inactive: Potency [1] | outcome [10] | Potency [4] | Potency [9] | Potency [5]
active: Potency [8] 4.5 nM and 5.9 nM | Potency [11] 5.1 nM and 5.9 nM

O=c1oc2cc(O)ccc2s1
inactive: Potency [1] | Potency [5] | Potency [6] | Potency [7]
active: Potency [8] 20.9 µM

CCC(C)(Oc1ccc(C2(c3ccc(OC(C)(CC)C(=O)O)cc3)CCCCC2)cc1)C(=O)O (centres undefined)
inactive: Potency [1] | outcome [3] | Potency [4] | Potency [9] | Potency [6] | Potency [7] | Potency [8]

Cc1ccc(S(=O)(=O)NC(=O)NN2CC3CCCC3C2)cc1 (centres undefined)
inactive: Potency [1] | Potency [2] | outcome [3] | Potency [4] | Potency [14] | Potency [6] | Potency [7] | Potency [8] | Potency [11]

COc1c(O)cc2c(c1O)[C@@H]1O[C@H](CO)[C@@H](O)[C@H](O)[C@H]1OC2=O
inactive: Potency [6] | Potency [7] | Potency [8] | Potency [11]

CC(C)[N+]1(C)[C@@H]2CC[C@H]1CC(OC(=O)C(CO)c1ccccc1)C2 (some centres undefined)
inactive: Potency [9]

Cc1nccn1CC1CCc2c(c3ccccc3n2C)C1=O (centres undefined)
active: Potency [6] 11 µM and 13.5 µM
inactive: Potency [2] | outcome [3] | Potency [4] | Potency [9] | Potency [5] | Potency [14] | Potency [7] | Potency [8] | Potency [11]
